The text below walks through data of PMC5540273 (PLoS ONE, 2017).

Each structure is given as a SMILES string.

What all share (settings): concentration: 1 μM, replicates: in singlicate; n = 1
The subject of assay [1] is T1, NDR1.
T1 construct: gene STK38

Assay [2] concerns NDR2.
Assay [3] concerns NEK10.
In assay [4] the test system is NEK11.
Assay [5] has as its system NEK1.
The test system of assay [6] is NEK2.
Assay [7] deals with NEK3.
Assay [8] concerns NEK4.
Assay [9] relates to NEK5.
The subject of assay [10] is NEK6.
The test system of assay [11] is NEK7.
For assay [12], the system named is NEK9.
Assay [13] has as its system T2, NIK.
T2 construct: gene MAP3K14

Assay [14] relates to T3, NIM1.
T3 construct: gene MGC42105

Assay [15] deals with NLK.
The test system of assay [16] is T4, OSR1.
T4 construct: gene OXSR1

Assay [17] concerns PAK1.
Assay [18] has as its system PAK2.
Assay [19] deals with PAK3.
The test system of assay [20] is PAK4.
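Further: KINOMEscan kinase panel screen.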

Consider `C[C@@H]1CCCCN1c1cc(-c2ccc3c(N)n[nH]c3c2)nc(N)n1` [GSK2258759], for which the “%Inh” value in [1] stood at 24%; in assay [2] it was 12%; in [3] it was 0%; in assay [4], 0%; in assay [5], 0%; in assay [6] it was 3%. In addition, the “%Inh” value in assay [7] was found to be 10%; in assay [8] it was 0%; in [9], 8%; in assay [10] it was 0%; in assay [11], 0%; in [12] it was 0%. The “%Inh” value in assay [13] is reported as 7%; in [14], 0%; in [15], 23%; in assay [16], 0%; in assay [17] it was 6%; in assay [18], 0%. For the same compound, the “%Inh” value in assay [19] and in assay [20] was 0% throughout.
Regarding `Cl.NC(=O)c1cccc(Nc2nccc(Nc3ccc(Oc4cccc(Cl)c4)c(Cl)c3)n2)c1` [GW659008], the “%Inh” value in assay [1], in assay [2], in assay [3], in assay [4], in assay [5] and in [6] was 0% each time. Besides, the “%Inh” value in assay [7] turned out to be 0%; in assay [8], 1%; in assay [9], 32%; in [10], 0%; in assay [11], 16%; in [12], 3%. Besides, the “%Inh” value was found to be 27% in assay [13]; 29% in assay [14]; 21% in [15]; 8% in assay [16]; 9% in [17]; 9% in [18]. Moreover, the “%Inh” value in assay [19] is on record as 33%; in [20], 0%.
In the case of `CN(C)CCN(C)C(=O)c1cc(-c2ccncc2)c(-c2ccc(Cl)c(O)c2)o1.Cl.Cl` [SB-710397], the “%Inh” value in [1] is given as 1%; in assay [2], 36%; in assay [3], 33%; in assay [4], 29%; in assay [5] it was 0%; in assay [6] it was 0%. The “%Inh” value came out at 26% in assay [7]; 20% in [8]; 8% in assay [9]; 0% in assay [10]; 0% in [11]; 0% in assay [12]. Moreover, the “%Inh” value in assay [13] worked out at 16%; in assay [14], 35%; in assay [15] it was 76%; in [16], 4%; in [17], 6%; in assay [18] it was 0%. Further, the entries for the “%Inh” value in assay [19] and in assay [20] were 16% and 0%, respectively.
As for `Cc1cc(N2Cc3ccccc3C2)nc(Nc2ccc(S(=O)(=O)N3CCOCC3)cc2)n1.Cl` [GSK1669917], the “%Inh” value is 20% in [1]; 0% in assay [2]; 0% in assay [3]; 0% in [4]; 0% in assay [5]; 0% in [6]. Also, the “%Inh” value in assay [7] came out at 0%; in assay [8], 9%; in assay [9], 23%; in assay [10], 0%; in assay [11] it was 0%; in assay [12], 0%. The “%Inh” value turned out to be 0% in assay [13]; 6% in assay [14]; 7% in assay [15]; 0% in [16]; 8% in assay [17]; 3% in [18]. For the same compound, the “%Inh” value in assay [19] and in assay [20] was 0% each time.
With `O=S(=O)(c1ccc(-c2ccnc3[nH]ccc23)cc1)N1CCCC1` [GSK846226], the “%Inh” value is reported as 33% in assay [1]; 38% in assay [2]; 15% in [3]; 0% in [4]; 12% in [5]; 16% in assay [6]. For the same compound, the “%Inh” value is given as 16% in assay [7]; 0% in [8]; 31% in assay [9]; 0% in assay [10]; 20% in assay [11]; 28% in assay [12]. Besides, the “%Inh” value turned out to be 12% in [13]; 0% in [14]; 14% in assay [15]; 4% in [16]; 0% in assay [17]; 0% in assay [18]. The “%Inh” value in [19] is 12%; in [20], 0%.
On to `COc1cccc(-c2cc(-c3c[nH]nc3-c3ccccn3)ccn2)c1` [GW680338], for which the “%Inh” value in [1] is recorded as 16%; in [2] it was 19%; in assay [3], 4%; in assay [4], 0%; in [5], 0%; in [6], 0%. For the same compound, the “%Inh” value in assay [7] is 5%; in [8], 13%; in assay [9] it was 14%; in assay [10], 0%; in [11] it was 0%; in [12], 1%. The “%Inh” value was found to be 19% in assay [13]; 21% in assay [14]; 6% in assay [15]; 0% in assay [16]; 0% in assay [17]; 0% in [18]. The “%Inh” value in assay [19] and in [20] was 9% in each case.
